N-glyco inh – N-linked glycosylation inhibition. hit rate 0.23% among 360,000. D54 ERlucT glycosylation luciferase reporter, 24 h; percent of 100 nM tunicamycin response. reporter increase, % at 12.5 µM;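 active means mean luciferase reporter signal, scaled so untreated is 0 and the glycosylation-blocking control 100, at or above a set limit in every replicate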;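 further: luciferase carries N-glycosylation sites so blocking glycosylation raises the light; 0% = median of neutral control wells and 100% = median of 100 nM tunicamycin wells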
Casp6 inh – inhibitors of human caspase-6 | AID 686996 | inhibition, % at 12.5 µM | hit rate 0.53% among 350,000 | P55212 | purified caspase-6, Z-VEID-R110 cleavage fluorescence;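 active means mean inhibition across replicates at least about 35%, with every replicate also reaching that limit, limit read from the data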;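 further: 0% = median of neutral control wells and 100% = no fluorescence left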
Target sequence (P55212 24-179 limits assumed): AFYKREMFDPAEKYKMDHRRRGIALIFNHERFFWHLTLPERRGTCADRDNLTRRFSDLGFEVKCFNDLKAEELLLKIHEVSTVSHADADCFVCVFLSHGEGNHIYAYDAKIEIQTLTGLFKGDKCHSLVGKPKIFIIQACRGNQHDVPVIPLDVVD
Target sequence (P55212 194-293 limits assumed): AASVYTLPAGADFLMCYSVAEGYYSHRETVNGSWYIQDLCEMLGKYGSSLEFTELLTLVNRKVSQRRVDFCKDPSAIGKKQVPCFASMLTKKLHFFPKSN
RAD54 inh – RAD54 (human) branch migration inhibition; Q92698; RAD54 Holliday junction branch migration, FAM/BHQ fluorescence; inhibition, % at 10.4 µM; hit rate 0.14% among 360,000;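 active means mean normalized replicate activity at least 40 and at least half of replicates scoring 40 or more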;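 further: 0% = median of neutral control wells and 100% = median of positive control wells; inhibitors cause a drop in the FAM fluorescence signal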
NSD2 HMT inh – inhibitors of human histone methyltransferase NSD2; NSD2 peptide methylation, AlphaScreen, 120 min; inhibition, % at 12.5 µM; hit rate 0.54% among 310,000; AID 743445; in the data active means inhibition above about 50%
RAD52 anneal inh – RAD52 (human) annealing inhibition; hit rate 0.46% among 360,000; recombinant RAD52 DNA annealing, FRET fluorescence; AID 651710; inhibition, % at 18.7 µM;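 active means every replicate showing at least 50% inhibition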
Target sequence (P43351 whole entry, looked up): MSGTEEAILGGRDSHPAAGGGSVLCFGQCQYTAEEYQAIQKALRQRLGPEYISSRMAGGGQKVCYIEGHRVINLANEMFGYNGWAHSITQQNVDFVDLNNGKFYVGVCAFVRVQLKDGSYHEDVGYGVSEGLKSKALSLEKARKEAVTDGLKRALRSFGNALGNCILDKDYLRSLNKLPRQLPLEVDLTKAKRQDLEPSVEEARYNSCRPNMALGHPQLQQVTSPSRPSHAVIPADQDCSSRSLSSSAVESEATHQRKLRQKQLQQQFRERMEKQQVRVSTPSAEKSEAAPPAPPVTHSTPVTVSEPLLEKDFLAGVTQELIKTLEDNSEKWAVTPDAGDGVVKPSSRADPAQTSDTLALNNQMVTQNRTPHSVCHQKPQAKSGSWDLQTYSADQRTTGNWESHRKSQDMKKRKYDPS
CASP1 counter – selectivity counter-screen: inhibitors of human caspase-1 | shares compounds with Casp6 inh | purified caspase-1, Z-YVAD-R110 cleavage fluorescence | activity change, negative = inhibition, % at 35 µM | 100 tested, under 10 active;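 active means compounds lowering fluorescence whose fitted half-maximal concentration is no more than twice their top tested dose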
AlphaScreen art – AlphaScreen assay artifact in NSD2 counter-screen; shares compounds with NSD2 HMT inh; AlphaScreen artifact counterscreen, preloaded methylated H4 peptide; AC35, µM (highest dose often 10 µM), for the others: at the highest dose activity change, negative = signal loss; hit rate 9.4% among 1,500; AID 1053174; call rule not given here
An asterisk follows results filed as active; i = inactive; x = not tested or not shown. The list is not random: actives were taken first. Their share in the collection is about 1.2%.

SMILES | N-glyco inh | Casp6 inh | RAD54 inh | NSD2 HMT inh | RAD52 anneal inh | AlphaScreen art | others
CC(NC1=CC(=O)c2cccnc2C1=O)C(O)c1ccccc1 (stereo not given) | -18 | 100* | x | 114* | -8 | 1%
O=C(O)COc1ccc(/C=C/C(=O)c2ccc3ccccc3c2)cc1 | 3 | x | 10 | 88* | x | -5%
COc1ccc(NS(=O)(=O)c2ccc3c(c2)[C@H]2C=CC[C@H]2[C@@H](c2ccc(C(=O)O)cc2)N3)cc1 | 2 | 53* | -7 | 55* | -29 | -11% | CASP1 counter=3
Fc1ccc(CNc2nc(-c3cccnc3)nc3ccccc23)cc1 | 0 | -5 | -10 | 118* | -11 | 1%
Cc1ccc(NC(=O)CC2=NC(=O)C(CC(=O)Nc3ccccc3F)S2)cc1 (stereo not given) | 2 | 2 | 12 | 71* | -12 | 0%
CC(=O)N(C)C[C@@H]1OCc2ccccc2-c2c(n(C)c3ccccc23)C(=O)N([C@@H](C)CO)C[C@H]1C | x | -1 | 3 | x | 10 | x
NCCCC[C@H]1CNC(=O)C(=O)N1CCCCC1CCCCC1 | 1 | -18 | 2 | x | 0 | x
CC(=O)OCC(=O)C1CCC2C3CC=C4CC(O)CCC4(C)C3CCC12C (stereo not given) | -4 | 5 | 0 | x | -4 | x
C[C@H](CO)N1C[C@H](C)[C@H](CN(C)CC2CC2)OCCCC[C@H](C)Oc2ccc(NS(=O)(=O)c3cn(C)cn3)cc2C1=O | x | -3 | 3 | x | 9 | x
CCOC(=O)C1CCCN(C(=O)c2ccc(S(=O)(=O)Nc3ccccc3OC)cc2)C1 (stereo not given) | 3 | -40 | -4 | 54* | -11 | 2%
CCn1c2ccccc2c2cc(N)ccc21 | -2 | x | 10 | -6 | x | x
O=C(O)c1[nH]c2ccccc2c1C(c1cc(Cl)cc([N+](=O)[O-])c1O)c1c(C(=O)O)[nH]c2ccccc12 | 1 | 8 | 19 | 55* | -8 | -20%
Cc1cc(Cl)ccc1NC(=S)NCc1ccccc1 | -1 | x | 1 | -2 | x | x
O=C(CN1CCOCC1)N1CC[C@@H]2[C@@H](CO)Nc3ccc(-c4ccccc4)cc3[C@@H]21 | x | x | -2 | x | x | x
CSc1nc(N)nc(N(C)C)n1 | 2 | -1 | -4 | 61* | -6 | 1%
C[C@@H]1CN([C@@H](C)CO)C(=O)c2cccc(NC(=O)Nc3ccc(C(F)(F)F)cc3)c2O[C@H]1CN(C)Cc1ccc(Cl)c(Cl)c1 | x | 10 | -9 | x | -2 | x
O=C(O)CN1C(=O)/C(=C/C=C/c2ccccc2)SC1=S | -1 | 3 | x | 8 | -80 | x
CCCN1[C@@H]2c3ccc(-c4ccccc4OC)c(=O)n3C[C@@H]2[C@@H](CO)[C@@H]1C(=O)Nc1nccs1 | x | 0 | -6 | x | -7 | x
COCCn1c2nc(=O)n(-c3ccccc3)c(=O)c-2nc2ccccc21 | 4 | 70* | x | 50* | i | 0% | CASP1 counter=5
Cc1noc(C)c1NC(=O)Nc1ccc2c(c1)C(=O)N([C@H](C)CO)C[C@H](C)[C@H](CN(C)C(=O)Nc1ccc(C(F)(F)F)cc1)OCCCC[C@@H](C)O2 | x | -1 | -32 | x | 1 | x
O=C(/C=C/c1ccc(OCCCF)cc1)N1CCN(Cc2ccccc2)CC1 | -3 | -4 | -2 | 70* | -8 | -2%
C=CCc1cc(/C=C/c2nc(O)c([N+](=O)[O-])c(=O)[nH]2)cc(OC)c1O | 1 | 39* | x | 78* | -29 | -9%
O=c1c2c(n3cnnc3n1-c1ccccc1)-c1ccccc1CC21CCCC1 | 4 | -2 | x | 102* | -1 | -8%
C[C@H](CO)N1C[C@H](C)[C@@H](CN(C)C(=O)CN(C)C)Oc2cc(-c3ccncc3)ccc2S1(=O)=O | x | -3 | 1 | x | 9 | x
COc1ccc(CC(=O)Nc2cccc(-c3nnc(-c4ccc(C)cc4)o3)c2)cc1OC | -10 | -2 | 2 | 0 | -3 | x
SMILES | N-glyco inh | Casp6 inh | RAD54 inh | NSD2 HMT inh | RAD52 anneal inh | AlphaScreen art | others
Nc1ccc2nn(-c3cc([N+](=O)[O-])ccc3O)nc2c1 | 1 | 7 | -5 | 79* | -9 | -1%
O=C(Nc1nnc(COc2ccc(Br)cc2)s1)c1ccco1 | 1 | 0 | -6 | 2 | -11 | x
C[C@@H]1CCCCO[C@@H](CN(C)CC2CCCCC2)[C@@H](C)CN([C@H](C)CO)C(=O)c2cc(NS(=O)(=O)c3cn(C)cn3)ccc2O1 | x | 1 | -7 | x | 12 | x
Cc1c(NC(=O)C(C)OC(=O)c2ccc([N+](=O)[O-])s2)c(=O)n(-c2ccccc2)n1C (stereo not given) | 4 | 94* | 2 | 115* | -3 | -2% | CASP1 counter=4
Cc1ccc(NC(=S)N2CCC(NC(=O)c3ccc(C)cc3)CC2)cc1 | 0 | 0 | 10 | x | -6 | x
COc1ccc(C(=O)/C=C(\C)Nc2ccc(NC(C)=O)cc2)cc1 | 3 | -2 | 4 | 7 | -4 | x
CC(CCc1ccccc1)NC(=O)c1ccc(NC(=O)c2cccc(Br)c2)cc1 (stereo not given) | -4 | x | -2 | -1 | x | x
COc1cc(C(=O)Nc2cccc(C(=O)Nc3cc(C)ccn3)c2)cc(OC)c1OC | x | x | x | -1 | x | x
Fc1ccc(C2CCNCC2COc2ccc3c(c2)OCO3)cc1 (stereo not given) | 1 | -2 | 5 | 64* | 21 | -20%
CC(C)(C)C(=O)NC1CC2CCCC(C1)N2C(=O)Nc1ccc(Cl)cc1 (stereo not given) | 0 | -5 | -2 | 56* | -6 | 5%
CNc1ccc(Br)cc(C(=O)/C=C/c2ccc(OC)cc2)c1=O | 21 | x | x | 66* | x | -11%
O=C1/C(=C/c2ccc(O)c(O)c2)SC(=S)N1Nc1ccccc1 | -4 | x | x | 88* | x | 2.4µM*
O=[N+]([O-])c1cc2ncccc2c2ncccc12 | 7 | 0 | 8 | 56* | -8 | -6%
CCCOc1ccc(-c2nc(SCc3ccccc3)[nH]c(=O)c2C#N)cc1OC | 1 | -3 | -2 | 66* | -11 | 0%
CCOC(=O)C1=C(C)N=c2s/c(=C/c3cccc([N+](=O)[O-])c3O)c(=O)n2C1c1ccccc1 (stereo not given) | 1 | 17 | -12 | 63* | -2 | 8.7µM*
COc1ccc(NC(=O)N(C)C[C@@H]2Oc3ccc(NC(=O)c4ccncc4)cc3C(=O)N([C@@H](C)CO)C[C@H]2C)cc1 | x | 1 | -15 | x | -1 | x
CCC(=O)N1C[C@H](O)COC[C@H]2O[C@H](CC(=O)NCc3ccccc3Cl)CC[C@@H]21 | x | x | 13 | x | x | x
CNC(=O)COC(=O)/C=C/c1cccs1 | 0 | -1 | -2 | 79* | -29 | -5%
C/C(=N\NC(=O)c1ccc([N+](=O)[O-])cc1)c1c(O)cc(C)oc1=O | 1 | 0 | x | -1 | -15 | x
CC1=NN(c2ccc(S(=O)(=O)O)cc2Cl)C(=O)C1 | 0 | 47* | x | 71* | -1 | 0%
CCOc1ccc(N=Nc2ccc(O)c3ncccc23)cc1 | -1 | 3 | -5 | 0 | -7 | x
